{"source": "PubChem BioAssay AID977611", "origin": "cited, not measured here", "assay": "PubChem AID 977611", "conditions": "PDB protein-ligand complexes, literature Kd", "note": "Out of some 3,900 compounds screened, about 3,900 (100%) were called active. Cut-off not given; nearly all actives show Kd up to about 4200 µM. The set was probably picked from earlier hits. This is one part of the list. *1 amine or outer side, *2 acyl side, *3 side chain or, on linkers, in order; H or OH if unused. Where a SMILES comes first, the peptide text is derived from it. Non-standard residues stand in square brackets, D forms with d. Square brackets hold non-standard residues; d marks the D form. Residues, ends and D or L forms follow the SMILES beside them. Peptide text beside a SMILES is read from it. [ ]: non-standard residue; d: D form. Thr(P(OH)3+) = C[C@@H](O[P+](O)(O)O)[C@H](N)C(=O)O; X1 = O=C([C@H](Cc1ccc(OS(O)(O)O)cc1)N[*:1])[*:2]"}
{"compound": "NC1NC(=O)c2ncn([C@@H]3O[C@H](CO[P+](O)(O)O[P+](O)(O)O[P+](O)(O)O)[C@@H](O)[C@H]3O)c2N1", "note": "(some centres undefined)", "values": [{"measurement": "Kd", "setting": "protein: ADP-ribosylation factor 6, PDB entry 4kax", "result": "17 µM (active)"}]}
{"compound": "NC1C=CN([C@@H]2O[C@H](CO[P+](O)(O)O[C@H]3[C@@H](O)[C@H](n4cnc5c4NC(N)NC5=O)O[C@@H]3CO[P+](O)(O)O[C@H]3[C@@H](O)[C@H](n4cnc5c4NC(N)NC5=O)O[C@@H]3CO[P+](O)(O)O[C@H]3[C@@H](O)[C@H](n4cnc5c4NC(N)NC5=O)O[C@@H]3CO[P+](O)(O)O)[C@@H](O[P+](O)(O)O)[C@H]2O)C(=O)N1", "note": "(some centres undefined)", "values": [{"measurement": "Kd", "setting": "protein: Heat resistant RNA dependent ATPase, PDB entry 4i67", "result": "0.45 µM (active)"}]}
{"compound": "NC1NC(=O)c2ncn([C@H]3CC[C@@H](CO[P+](O)(O)O[P+](O)(O)O[P+](O)(O)O)O3)c2N1", "note": "(some centres undefined)", "values": [{"measurement": "Kd", "setting": "protein: DNA polymerase X from Thermus thermophilus HB8, PDB entry 3au6", "result": "0.012 µM (active)"}]}
{"compound": "NC1NC(=O)c2ncn([C@@H]3O[C@H](CO[P+](O)(O)O[P+](O)(O)O)[C@@H](O)[C@H]3O)c2N1", "note": "(some centres undefined)", "values": [{"measurement": "Kd", "setting": "PDB entry 4lps", "result": "1.8 µM (active)"}, {"measurement": "Kd", "setting": "protein: Atlastin-1, PDB entry 4ido", "result": "11.6 µM (active)"}, {"measurement": "Kd", "setting": "protein: Methylmalonyl-CoA mutase accessory protein, PDB entry 4jyc", "result": "0.2 µM (active)"}, {"measurement": "Kd", "setting": "protein: Ras-related protein Rab-8A with Guanine nucleotide exchange factor GRAB, PDB entry 4li0", "result": "0.26 µM (active)"}, {"measurement": "Kd", "setting": "protein: Ras-related protein Rab-8A, PDB entry 4lhv", "result": "0.0001 µM (active)"}]}
{"compound": "NC1NC(=O)c2ncn([C@@H]3O[C@H](CO[P+](O)(O)O[P+](O)(O)N[P+](O)(O)O)[C@@H](O)[C@H]3O)c2N1", "note": "(some centres undefined)", "values": [{"measurement": "Kd", "setting": "protein: Atlastin-1, PDB entry 4idn", "result": "5.77 µM (active)"}, {"measurement": "Kd", "setting": "protein: GTPASE IMAP FAMILY MEMBER 7, PDB entry 3zjc", "result": "9 µM (active)"}, {"measurement": "Kd", "setting": "protein: Methylmalonyl-CoA mutase accessory protein, PDB entry 4jyb", "result": "0.11 µM (active)"}]}
{"compound": "O=C(O)CCc1c[nH]c2ccccc12", "values": [{"measurement": "Kd", "setting": "protein: Protease (Q7K, L33I, L63I, C67A, C95A mutation), PDB entry 4ejl", "result": "7.2 µM (active)"}]}
{"compound": "O=C(O)c1c[nH]c2ccccc12", "values": [{"measurement": "Kd", "setting": "protein: INTEGRASE, PDB entry 4ahu", "result": "5400 µM (active)"}]}
{"compound": "H-VGMHSKGTQTA-OH", "values": [{"measurement": "Kd", "setting": "protein: DYNEIN LIGHT CHAIN 1, CYTOPLASMIC, PDB entry 3zke", "result": "0.16 µM (active)"}]}
{"compound": "CSCC[C@H](NC(=O)CNC(=O)[C@@H](N)C(C)C)C(=O)N[C@@H](Cc1cnc[nH]1)C(=O)N[C@@H](CO[P+](O)(O)O)C(=O)N[C@@H](CCCCN)C(=O)NCC(=O)N[C@H](C(=O)N[C@@H](CCC(N)=O)C(=O)N[C@H](C(=O)O)[C@@H](C)O)[C@@H](C)O", "values": [{"measurement": "Kd", "setting": "protein: DYNEIN LIGHT CHAIN 1, CYTOPLASMIC, PDB entry 3zkf", "result": "0.96 µM (active)"}]}
{"compound": "NCc1csc(-c2cccs2)n1", "values": [{"measurement": "Kd", "setting": "protein: CATIONIC TRYPSIN, PDB entry 4aba", "result": "153 µM (active)"}]}
{"compound": "Cc1noc(C)c1-c1cc(NS(=O)(=O)c2ccccc2)cc(C(=O)O)c1", "values": [{"measurement": "Kd", "setting": "protein: ATPase family AAA domain-containing protein 2 ATAD2A bromodomain, PDB entry 4tu4", "result": "175 µM (active)"}]}
{"compound": "O=C(O)c1cccc2ccoc12", "values": [{"measurement": "Kd", "setting": "protein: INTEGRASE, PDB entry 4ahs", "result": "6400 µM (active)"}]}
{"compound": "O=C(O)Cc1cc(O)ccc1O", "values": [{"measurement": "Kd", "setting": "protein: HOMOGENTISATE 1,2-DIOXYGENASE, PDB entry 4aq6", "result": "15.8 µM (active)"}]}
{"compound": "CC(C)C[C@H](NC(=O)[C@H](CC(C)C)NC(=O)CNC(=O)[C@@H](NC(=O)[C@H](CC(=O)O)NC(=O)[C@H](CC(=O)O)NC(=O)[C@H](Cc1ccc(OS(O)(O)O)cc1)NC(=O)[C@H](Cc1ccc(OS(O)(O)O)cc1)NC(=O)[C@H](CO)NC(=O)[C@@H](NC(=O)[C@@H](NC(=O)CNC(=O)[C@H](Cc1ccccc1)NC(=O)[C@@H](NC(=O)[C@H](CCC(=O)O)NC(=O)[C@@H](N)C(C)C)[C@@H](C)O)[C@@H](C)O)[C@@H](C)O)C(C)C)C(=O)O", "note": "(H-VETFGTTS[X1][X1]DDVGLL-OH)", "values": [{"measurement": "Kd", "setting": "protein: CC chemokine (CCL11/ eotaxin-1), PDB entry 2mpm", "result": "1.3 µM (active)"}]}
{"compound": "CC(C)C[C@H](NC(=O)[C@@H](N)CO)C(=O)N[C@@H](CCC(=O)O)C(=O)N[C@H](C(=O)N[C@H](C(=O)N[C@@H](CCC(=O)O)C(=O)N[C@@H](C)C(=O)N[C@@H](CC(=O)O)C(=O)N[C@@H](C)C(=O)N[C@H](C(=O)N[C@@H](Cc1ccccc1)C(=O)N[C@H](C(=O)N[C@@H](CCC(N)=O)C(=O)O)C(C)C)[C@@H](C)O)[C@@H](C)O[P+](O)(O)O)C(C)C", "note": "(H-SLEV[Thr(P(OH)3+)]EADATFVQ-OH)", "values": [{"measurement": "Kd", "setting": "protein: FHA1 Domain of Rad53, PDB entry 1k3q", "result": "0.3 µM (active)"}]}
{"compound": "H-AFFAQLQLDAETGEFL-OH", "values": [{"measurement": "Kd", "setting": "protein: Kelch-like ECH-associated protein 1, PDB entry 2flu", "result": "0.02 µM (active)"}]}
{"compound": "CC(C)C[C@H](NC(=O)[C@H](Cc1ccccc1)NC(=O)[C@H](CCC(=O)O)NC(=O)[C@H](C)NC(=O)[C@@H](NC(=O)[C@H](CC(C)C)NC(=O)[C@H](CCC(=O)O)NC(=O)[C@H](CC(=O)O)NC(=O)[C@H](CCC(=O)O)NC(=O)[C@H](CO)NC(=O)[C@H](C)N)C(C)C)C(=O)N[C@@H](CCC(N)=O)C(=O)N[C@@H](CC(=O)O)C(=O)N[C@@H](CCC(N)=O)C(=O)N[C@@H](CC(N)=O)C(=O)O", "note": "(H-ASEDELVAEFLQDQN-OH)", "values": [{"measurement": "Kd", "setting": "protein: PEROXISOMAL MEMBRANE PROTEIN PEX14, PDB entry 4bxu", "result": "0.1 µM (active)"}]}
{"compound": "CC(C)C[C@H](NC(=O)[C@H](CCC(=O)O)NC(=O)[C@H](CCC(N)=O)NC(=O)[C@@H](NC(=O)[C@H](CO)NC(=O)[C@@H](N)C(C)C)[C@@H](C)O[P+](O)(O)O)C(=O)N[C@@H](Cc1ccc(O)cc1)C(=O)N[C@@H](CO)C(=O)O", "note": "(H-VS[Thr(P(OH)3+)]QELYS-OH)", "values": [{"measurement": "Kd", "setting": "protein: mammalian MDC1 FHA domain, PDB entry 3va4", "result": "40 µM (active)"}]}
{"compound": "H-DDFGGFEAAET-OH", "values": [{"measurement": "Kd", "setting": "protein: ADP-ribosylation factor binding protein GGA1, PDB entry 1om9", "result": "70 µM (active)"}]}
{"compound": "H-EPQAPWME-OH", "values": [{"measurement": "Kd", "setting": "protein: antibody Fab, PDB entry 3uyr", "result": "0.127 µM (active)"}]}
{"compound": "C[C@H](NC(=O)[C@@H](N)CO)C(=O)N[C@@H](CCCNC(N)N)C(=O)N[C@@H](Cc1c[nH]c2ccccc12)C(=O)N[C@@H](CCCNC(N)N)C(=O)N[C@@H](Cc1ccccc1)C(=O)N1CCC[C@H]1C(=O)N[C@@H](C)C(=O)N[C@@H](CCCNC(N)N)C(=O)N1CCC[C@H]1C(=O)NCC(=O)N[C@H](C(=O)O)[C@@H](C)O", "values": [{"measurement": "Kd", "setting": "protein: Menin (A541T mutation), PDB entry 4gq6", "result": "0.053 µM (active)"}]}
{"compound": "CC(C)C[C@@H](NC(=O)[C@H]1CCCN1C(=O)[C@@H](Cc1c[nH]c2ccccc12)NC(=O)[C@@H](Cc1c[nH]c2ccccc12)NC(=O)[C@H](N)CC(=O)O)C(=O)N[C@H](C)C(=O)N[C@H](Cc1ccccc1)C(=O)N[C@H](CCC(=O)O)C(=O)N[C@H](C)C(=O)N[C@H](CC(C)C)C(=O)N[C@H](CC(C)C)C(=O)N[C@H](CCCNC(N)N)C(=O)O", "values": [{"measurement": "Kd", "setting": "protein: human MDM2 (Synthetic construct, 25-109), PDB entry 3iwy", "result": "0.053 µM (active)"}]}
{"compound": "H-EWGPWV-NH2", "values": [{"measurement": "Kd", "setting": "protein: AP-1 COMPLEX SUBUNIT GAMMA-LIKE 2, PDB entry 2ymt", "result": "0.01 µM (active)"}]}
